This is an account of results in PubChem BioAssay.

The source made the active and inactive calls.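 How the source made its calls, unless noted: active means inhibition at or above 50% at 10 µM; inactive means inhibition below 50%.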

Assay [1] in a line: inhibitors of TNFa-induced NFkB p65 translocation, primary screen, imaging, HUVEC, MLSMR starter and 10KST1 sets (AID 438;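 active means inhibition above 20% together with a positive visual image hit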;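 further: compound added about 3h40 before a 20 min TNFalpha stimulation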;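 on inhibition: signal is the nuclear over cytoplasmic p65 intensity ratio per well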). The conditions noted are these: HUVEC TNFa-induced p65 nuclear translocation; cell count: measured here: nuclei count (cytotoxicity indicator), at 2.08 µM; inhibition: at 2 µM, stronger effect = higher value, 0% TNFa-plus-vehicle, 100% no-TNFa wells.
A short description of assay [2]: inhibitors of mutant huntingtin aggregation, primary screen, imaging, exon1htt(103Q)mCFP cells, high-content imaging (AID 483;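 active means visual image review flags a hit and inhibition of aggregation exceeds 20%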;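 further: compound exposure lasted 3 days before fixation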;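 on nuclei count: percent of the per-plate median nuclei count of sample wells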). Conditions: exon1htt(103Q)mCFP cell line, aggregate imaging, at 2 µM; inhibition of aggregation: stronger effect = higher value; nuclei count: measured here: cell count, toxicity.
The nature of assay [3]: inhibitors of E-selectin induction by TNFa, primary screen, imaging, HUVEC, immunofluorescence, MLSMR starter and 10KST1 sets (AID 487;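 active means visually confirmed hit in the image check and inhibition above 20%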;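 on inhibition: signal is fraction of cell area covered by stained E-selectin grains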;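 on nuclei count: 100% = median nuclei count of all wells on the same plate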). The conditions noted are these: HUVEC TNFalpha-induced E-selectin immunofluorescence imaging, at 2 µM; inhibition: stronger effect = higher value; nuclei count: measured here: cell number, toxicity.
In assay [4] the target is Voltage-gated potassium channel subunit beta-2 (Rattus norvegicus) (UniProt P62483). As to the kind of experiment: KvBeta enzyme negative modulators, primary screen, biochemical, NADPH fluorescence (AID 622;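 active means fluorescence slope higher than the sample average by over 3 SD, cut at about -0.22 in these data, passing the limit was not always enough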;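 further: slope of raw intensity against log time taken from 70 to 1610 s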). The conditions noted are these: recombinant KvBeta, 4-cyanobenzaldehyde reduction, at 10 µM, stronger effect = higher value.
Chain of Voltage-gated potassium channel subunit beta-2 (Rattus norvegicus) (P62483 whole entry, looked up): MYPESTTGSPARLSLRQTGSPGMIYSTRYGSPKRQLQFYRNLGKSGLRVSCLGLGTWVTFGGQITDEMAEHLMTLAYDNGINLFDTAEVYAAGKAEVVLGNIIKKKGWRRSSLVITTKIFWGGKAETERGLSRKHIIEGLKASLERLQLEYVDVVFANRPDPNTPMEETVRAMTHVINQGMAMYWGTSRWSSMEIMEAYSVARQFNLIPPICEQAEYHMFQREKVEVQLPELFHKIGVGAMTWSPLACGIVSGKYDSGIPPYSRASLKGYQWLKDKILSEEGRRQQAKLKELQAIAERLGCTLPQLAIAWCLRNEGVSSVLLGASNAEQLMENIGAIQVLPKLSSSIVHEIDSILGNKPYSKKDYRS
Assay [5] shares this target. As to the kind of experiment: KvBeta positive modulators, primary screen, biochemical, NADPH fluorescence (AID 623;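 active means NADPH fluorescence slope more negative than the mean of all samples by about 3 SD, 99.7% confidence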;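 further: fluorescence intensity change per second fitted from 20 to 320 s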). Conditions: Recombinant KvBeta, NADPH fluorescence decrease slope, 10 min; at 10 µM; stronger effect = lower value.
For assay [6], the target named is Alpha-2C adrenergic receptor (Homo sapiens) (UniProt P18825). As to the kind of experiment: modulators of alpha2C/GIRK thallium flux, primary screen, cell-based, HEK293 alpha2C/GIRK1/2 (AID 624;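 active means fluorescence slope after compound addition differing from the mean of all screened samples at 99.7% confidence, in either direction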;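 further: slope of fluorescence ratio to pre-addition baseline per second over 15 to 24 s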). Conditions: thallium flux BTC fluorescence, at 10 µM, actives lie on both sides.
Chain of Alpha-2C adrenergic receptor (Homo sapiens) (P18825 whole entry, looked up): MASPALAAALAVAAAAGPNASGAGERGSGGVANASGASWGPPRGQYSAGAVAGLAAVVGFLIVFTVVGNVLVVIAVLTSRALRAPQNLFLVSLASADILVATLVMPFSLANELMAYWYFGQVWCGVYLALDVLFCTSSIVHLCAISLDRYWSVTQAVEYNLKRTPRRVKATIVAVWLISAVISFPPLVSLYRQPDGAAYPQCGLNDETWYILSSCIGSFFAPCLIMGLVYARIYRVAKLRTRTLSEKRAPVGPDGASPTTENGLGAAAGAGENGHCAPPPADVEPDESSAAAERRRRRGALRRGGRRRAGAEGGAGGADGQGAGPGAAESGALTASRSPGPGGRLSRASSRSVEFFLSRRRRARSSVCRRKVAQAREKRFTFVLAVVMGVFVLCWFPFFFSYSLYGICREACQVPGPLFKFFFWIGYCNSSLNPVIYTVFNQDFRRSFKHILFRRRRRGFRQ
Assay [7] is described as follows: inhibitors of Sendai virus-induced IRF3 signaling, primary screen, TLR/RLR signaling modifier project, cell-based, Sendai virus stimulus, luciferase, 10K MLSCN set (AID 602276).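 Further: firefly luciferase from ISG56 promoter only with Renilla not read in this screen; 0% = Sendai virus plus DMSO and 100% = medium plus DMSO without virus.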 Conditions: HEK293 RL24 IRF3 luciferase reporter, at 10 µM, stronger effect = higher value.
A short description of assay [8]: inhibitors of poly I:C-induced TLR3 signaling, primary screen, cell-based, poly I:C stimulus, luciferase, 10K MLSCN set (AID 602277;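 active means inhibition of the reporter signal at or above 50%; inactive means inhibition below 50%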). Conditions: HEK293-TLR3 RL24 IRF3 luciferase reporter, at 10 µM, stronger effect = higher value. In general terms: A reporter such as luciferase makes a cellular process visible.

`COc1ccccc1N1CCN(C/C(O)=C(\C#N)c2nc(-c3ccccc3)cs2)CC1`: the cell count in assay [1] came to 475. Also, the inhibition in assay [1] was -3.4% (inactive); in assay [3] it was -33.4% (inactive); in assay [7], -9.12% (inactive); in assay [8] it was -1.83% (inactive). Besides, the inhibition of aggregation in assay [2] was -1.4% (inactive). Further, the nuclei count stood at 114% in assay [2] and 119% in assay [3]. Also, in assay [4], the fluorescence slope was -0.56 (inactive). Further, the NADPH fluorescence slope in assay [5] was 4.6e-05 (inactive). In addition, the slope in assay [6] is 0.00548 (inactive).

For the compound `CCCCN(C)Cc1c(O)ccc2c(-c3ccccc3)cc(=O)oc12`, the cell count in assay [1] was 303. The inhibition is 0.3% (inactive) in assay [1], -26.5% (inactive) in assay [3], -3.57% (inactive) in assay [7] and 28.4% (inactive) in assay [8]. In assay [2], the inhibition of aggregation was 5% (inactive). Further, the nuclei count was found to be 103% in assay [2] and 96.4% in assay [3]. Further, the fluorescence slope in assay [4] is -0.158 (active). Besides, the NADPH fluorescence slope in assay [5] was -2.3e-05 (inactive). Also, the slope in assay [6] was 0.00475 (inactive).

For the compound `COc1ccc(CCNC(=O)CC2COc3ccccc3O2)cc1OC` (centres undefined), the cell count in assay [1] came to 611. Moreover, the inhibition in assay [1] was -7.2% (inactive); in assay [3] it was -28.9% (inactive); in assay [7], 19.4% (inactive); in assay [8] it was 20.3% (inactive). The inhibition of aggregation in assay [2] was 25% (inactive). The nuclei count in assay [2] and in assay [3] was 115% in each case. Besides, in assay [4], the fluorescence slope is -0.619 (inactive). Moreover, the NADPH fluorescence slope in assay [5] is 2.1e-05 (inactive). In addition, the slope in assay [6] was 0.00334 (inactive).

Consider `Cc1ccc2c(c1)c1c3n2CC(=C2C(=O)OC(C)(C)OC2=O)NC3CCC1` (centres undefined), for which the cell count in assay [1] came out at 613. The inhibition was -10.5% (inactive) in assay [1], -142% (inactive) in assay [3], 16.6% (inactive) in assay [7] and 1.44% (inactive) in assay [8]. Also, the inhibition of aggregation in assay [2] is -5.4% (inactive). For the same compound, the nuclei count in assay [2] came out at 10.9%; in assay [3] it was 139%. Further, the fluorescence slope in assay [4] was -0.589 (inactive). In addition, the NADPH fluorescence slope in assay [5] is -1.7e-05 (inactive). For the same compound, the slope in assay [6] was 0.00226 (inactive).

Regarding `CCn1c(C(Cc2ccccc2)NC(=O)COC)nc2ccccc21` (centres undefined), the cell count in assay [1] is 471. For the same compound, the inhibition in assay [1] was 13.9% (inactive); in assay [3], 14.1% (inactive); in assay [7], 11% (inactive); in assay [8], 31.9% (inactive). Further, the inhibition of aggregation in assay [2] is 5.5% (inactive). In addition, the nuclei count came to 124% in assay [2] and 110% in assay [3]. The fluorescence slope in assay [4] was -0.536 (inactive). In assay [5], the NADPH fluorescence slope was -6.3e-05 (inactive). The slope in assay [6] is 0.00652 (inactive).

With `CCc1cccc(NC(=O)CN(C)S(=O)(=O)c2cccc3nsnc23)c1`, the cell count in assay [1] was 337. Moreover, the inhibition is -6.3% (inactive) in assay [1], -68.8% (inactive) in assay [3], 10.2% (inactive) in assay [7] and 8.03% (inactive) in assay [8]. Also, the inhibition of aggregation in assay [2] is 7.8% (inactive). Besides, the nuclei count in assay [2] was determined as 94%; in assay [3], 120%. For the same compound, the fluorescence slope in assay [4] was -0.35 (inactive). For the same compound, the NADPH fluorescence slope in assay [5] is -6.7e-05 (inactive). Moreover, in assay [6], the slope is 0.0056 (inactive).

Turning to `Cn1c(=O)[nH]c(=O)c2c1nc(N1CCCCC1)n2CCSc1ncccn1`, in assay [1], the cell count was determined as 637. For the same compound, the inhibition in assay [1] is -11.8% (inactive); in assay [3] it was -20.6% (inactive); in assay [7], 10% (inactive); in assay [8] it was 25.5% (inactive). Moreover, the inhibition of aggregation in assay [2] is -16.6% (inactive). The nuclei count in assay [2] stood at 93%; in assay [3], 122%. Also, in assay [4], the fluorescence slope was -0.438 (inactive). For the same compound, in assay [5], the NADPH fluorescence slope was -6.7e-05 (inactive). The slope in assay [6] is 0.00492 (inactive).

`O=C(NCc1cccs1)C(Cc1ccccc1)n1cccc1` (centres undefined): the cell count in assay [1] stood at 602. In addition, the inhibition in assay [1] is -6.3% (inactive); in assay [3] it was -25.8% (inactive); in assay [7] it was 1.52% (inactive); in assay [8], 26.2% (inactive). The inhibition of aggregation in assay [2] was 6.2% (inactive). In addition, the nuclei count in assay [2] came to 95.4%; in assay [3], 115%. For the same compound, in assay [4], the fluorescence slope was -0.614 (inactive). Also, in assay [5], the NADPH fluorescence slope was -5.2e-05 (inactive). For the same compound, the slope in assay [6] is 0.00634 (inactive).

`CCOC(=O)Cc1csc(NC(=O)CSc2nnc(C(C)C)n2CC)n1`: the cell count in assay [1] was 812. Moreover, the inhibition is -6.2% (inactive) in assay [1], -33.7% (inactive) in assay [3], 18.4% (inactive) in assay [7] and 21.8% (inactive) in assay [8]. Further, the inhibition of aggregation in assay [2] is 13.4% (inactive). Further, the figures for the nuclei count in assay [2] and in assay [3] were 89.5% and 119%, respectively. The fluorescence slope in assay [4] is -0.317 (inactive). Further, the NADPH fluorescence slope in assay [5] is 1.9e-05 (inactive). Moreover, the slope in assay [6] was 0.00691 (inactive).

Turning to `COc1ccc(C2C(C(C)=O)=C(C)N=c3s/c(=C/c4ccc5c(c4)OCO5)c(=O)n32)cc1` (centres undefined), in assay [1], the cell count worked out at 437. In addition, the inhibition was -7.3% (inactive) in assay [1], -0.5% (inactive) in assay [3], 10.2% (inactive) in assay [7] and 23.9% (inactive) in assay [8]. Besides, the inhibition of aggregation in assay [2] is -44.9% (inactive). Besides, the nuclei count in assay [2] and in assay [3] was 116% in each case. Moreover, the fluorescence slope in assay [4] is -0.528 (inactive). The NADPH fluorescence slope in assay [5] is -5.5e-05 (inactive). Further, the slope in assay [6] is 0.00398 (inactive).

On to `COc1ccc(S(=O)(=O)NCC(c2cccnc2)N2CCN(C)CC2)cc1C` (centres undefined), for which the cell count in assay [1] is 600. The inhibition in assay [1] is -1.8% (inactive); in assay [3], 2% (inactive); in assay [7], 4.66% (inactive); in assay [8], 29.1% (inactive). The inhibition of aggregation in assay [2] was -1.7% (inactive). In addition, the nuclei count in assay [2] worked out at 84.8%; in assay [3] it was 105%. Moreover, the fluorescence slope in assay [4] is -0.586 (inactive). In addition, in assay [5], the NADPH fluorescence slope was -1.6e-05 (inactive). For the same compound, the slope in assay [6] is 0.00609 (inactive).

For the compound `Cc1nnc(Nc2ccccn2)c2ccccc12`, in assay [1], the cell count worked out at 657. Moreover, the inhibition in assay [1] was 7.2% (inactive); in assay [3], -61.4% (inactive); in assay [7], 8.64% (inactive); in assay [8], 13.2% (inactive). Further, the inhibition of aggregation in assay [2] is 8.1% (inactive). Moreover, the nuclei count in assay [2] stood at 104%; in assay [3], 109%. Further, the fluorescence slope in assay [4] was -0.465 (inactive). Also, the NADPH fluorescence slope in assay [5] was -4.2e-05 (inactive). Besides, the slope in assay [6] was 0.00477 (inactive).

With `CC1(C)CC(=O)C(C=NCc2ccc3c(c2)OCO3)=C(O)C1`, the cell count in assay [1] was 665. For the same compound, the inhibition in assay [1] is -29.5% (inactive); in assay [3] it was -10.4% (inactive); in assay [7], 13.9% (inactive); in assay [8] it was 19.8% (inactive). In addition, the inhibition of aggregation in assay [2] is 2.3% (inactive). The nuclei count was found to be 104% in assay [2] and 93.7% in assay [3]. Also, the fluorescence slope in assay [4] is -0.459 (inactive). For the same compound, the NADPH fluorescence slope in assay [5] is 3.1e-05 (inactive). Moreover, the slope in assay [6] is 0.00553 (inactive).

On to `O=S(=O)(Cc1ccccc1)N1CCN(Cc2ccccc2)CC1`, for which the cell count in assay [1] is 386. For the same compound, the inhibition was 4.8% (inactive) in assay [1], -74.1% (inactive) in assay [3], -12% (inactive) in assay [7] and -7.67% (inactive) in assay [8]. The inhibition of aggregation in assay [2] was 12.7% (inactive). Moreover, the nuclei count in assay [2] was found to be 103%; in assay [3], 117%. In addition, the fluorescence slope in assay [4] was -0.46 (inactive). The NADPH fluorescence slope in assay [5] is 4.9e-05 (inactive). In assay [6], the slope is 0.00741 (inactive).

As usually defined, the inhibition is the relative decrease from the control value, in per cent.
